Compound activity (PubChem)
The list is not random: actives were taken first. Their share in the collection is about 6.9%.
JMJD2A Tudor inh: blocks the human JMJD2A Tudor domain; Potency, µM (top dose mostly 114 µM), actives largely listed as inhibitors; O75164; AlphaScreen JMJD2A-Tudor / H3K4me3 peptide binding; 390,000 compounds, 4.4% hits; AID 504339; further: nearly all actives have a fitted effect of over 50% in size
BAZ2B block: blocks human BAZ2B; Potency, µM (highest dose often 114 µM), most hits filed as inhibitors; 360,000 compounds, 4.4% hits; Q9UIF8; AlphaScreen BAZ2B-H3K14Ac peptide displacement; further: nearly all actives have a fitted effect of over 60% in size
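AlphaScreen displacement: compounds (up to 110uM) incubated 30 min at room temperature with a preformed 50 nM BAZ2B/50 nM biotinylated H3K14Ac peptide complex in PBS pH 7.4 with Tween-20. Donor and acceptor beads at 10 ug/mL final added, 20 min light-protected before reading.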
PLK1 PBD block: blocks phosphopeptide binding to human PLK1 polo-box domain | P53350 | Plk1 PBD binding of FITC phosphopeptide, fluorescence polarization | Potency, µM, usual class: inhibitors | 360,000 compounds, 2.8% hits; further: series mostly up to about 57 µM; nearly all actives have a fitted effect of over 65% in size
Target sequence (P53350 whole entry, looked up, the tested form may be a part): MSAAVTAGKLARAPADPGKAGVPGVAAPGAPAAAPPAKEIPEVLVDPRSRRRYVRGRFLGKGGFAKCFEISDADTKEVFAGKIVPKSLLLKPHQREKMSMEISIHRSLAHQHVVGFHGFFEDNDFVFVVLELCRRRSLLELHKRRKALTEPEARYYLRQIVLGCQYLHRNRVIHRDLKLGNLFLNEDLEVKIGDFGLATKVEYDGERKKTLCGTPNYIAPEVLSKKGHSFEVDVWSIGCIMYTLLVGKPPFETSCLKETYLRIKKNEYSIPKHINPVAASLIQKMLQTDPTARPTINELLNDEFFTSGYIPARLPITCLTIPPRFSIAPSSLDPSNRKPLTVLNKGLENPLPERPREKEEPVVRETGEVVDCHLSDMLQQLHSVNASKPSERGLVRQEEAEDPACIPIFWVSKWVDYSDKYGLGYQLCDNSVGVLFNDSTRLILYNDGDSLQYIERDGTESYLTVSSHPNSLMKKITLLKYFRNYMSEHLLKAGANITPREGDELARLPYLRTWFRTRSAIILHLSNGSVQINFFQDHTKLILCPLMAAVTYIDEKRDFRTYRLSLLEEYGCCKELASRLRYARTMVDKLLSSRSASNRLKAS
VDR inh: inhibitors of human vitamin D receptor | Potency, µM, actives largely listed as inhibitors | VDR-SRC2-3 peptide fluorescence polarization, 2 h | 400,000 compounds, 0.93% hits | P11473
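Inhibition of the VDR/SRC2-3 peptide interaction is quantified by fluorescence polarization. Compounds (23 nl, pintool) incubate with the reagents for 2 hours at ambient room temperature.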
HP1b binding inh: HP1-beta chromodomain-methylated histone interaction inhibition; P83916; AlphaScreen HP1-beta / biotin-H3K9me3 peptide binding; Potency, µM (series often up to 114 µM), hits mostly inhibitors; 390,000 compounds, 0.56% hits; further: nearly all actives have a fitted effect of over 70% in size
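AlphaScreen: HP1-beta (50 nM) preformed 30 min with biotin-H3(1-18)K9me3 peptide (50 nM) in PBS pH 7.4, 0.01% Tween-20. Compound added for 30 min at RT, then streptavidin donor/nickel chelate acceptor beads (10 ug/mL) for 30 min.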
L3MBTL1 inh: inhibitors of human L3MBTL1. 230,000 compounds, 0.66% hits. AID 485360. Potency, µM (top dose mostly 57.1 µM), hits mostly inhibitors. AlphaScreen L3MBTL1–H3K9me1 peptide binding; further: nearly all actives have a fitted effect of over 60% in size
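AlphaScreen assay: L3MBTL1 (50 nM final) was preincubated 30 min at room temperature with biotinylated H3(1-15)K9me1 peptide (75 nM final), then 30 min with library compounds; streptavidin donor and nickel chelate acceptor beads (10 ug/mL final) added, 30 min dark.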
Hits are given with their value; – = inactive; ? = inconclusive; · = not tested or not shown; ! = repeats disagree; [ ] = dose if it differs, or a comment. The call rests on the fitted dose curve; in most records, active means well fitted curve in the direction sought with a large enough effect; inconclusive means small, poorly fitted or top-dose-only effect, or another doubt; inactive means no such curve, though single readings can be large; an effect the other way counts as inactive or inconclusive.

SMILES	JMJD2A Tudor inh	BAZ2B block	PLK1 PBD block	VDR inh	HP1b binding inh	L3MBTL1 inh
COc1cc(C2Nc3cc(Cl)c(S(N)(=O)=O)cc3S(=O)(=O)N2)cc(OC)c1OC (stereo unspecified)	–	–	–	–	–	–
CN(C)CC1CCC/C(=C\c2ccc(OC(=O)/C=C/c3ccccc3)cc2)C1=O (stereo unspecified)	–	·	?	79µM	–	·
Cc1[nH]n(-c2ccccc2)c(=O)c1/C=N/NC(=O)c1ccc(O)cc1O	22µM	25µM	–	–	–	·
O=C(/C=C/c1ccccc1)OCCN=C1NS(=O)(=O)c2ccccc21	–	–	–	–	–	·
COc1ccc(-c2ccc(OC)c(OC)c2OC)c(OC)c1OC	–	·	–	–	–	·
COc1ccc(-c2nc(S(=O)(=O)c3ccc(C)cc3)c(N3CCCCC3)o2)cc1	50.1µM	?	·	89.1µM	?	·
C/C(=N/NC(=O)c1ccc(C(C)(C)C)cc1)c1ccccn1	45µM	·	–	–	–	·
CCOc1ccc(Sc2cc(C(=O)NCCCOC)c3ccccc3n2)cc1	–	–	·	–	–	·
CCOC(=O)c1c[nH]n(-c2ccc(C)cc2)c1=O	–	–	–	–	–	–
O=S(=O)(CCc1ccccc1)N1CCOCC1	–	–	–	–	–	–
COc1ccc(NC(=O)c2ccc3c(c2)NC(=O)CS3)cc1S(=O)(=O)Nc1ccc(Br)cc1	–	–	?	–	–	–
O=C(OCCN1C(=O)c2cccc3c(N4CCOCC4)ccc(c23)C1=O)c1ccc(Cl)cc1Cl	–	–	19µM	–	–	?
O=C(CCCCn1cnc2c(=S)nc[nH]c21)Nc1ccc(C(=O)O)c(O)c1	2.82µM	·	–	–	70.8µM	·
COCc1cc(C)nc2sc3c(c12)NC(c1ccc(NC(C)=O)cc1)N(c1ccc(C)cc1)C3=O (stereo unspecified)	–	–	·	–	–	·
Cc1c(C(=O)N2CCC(N3CCSCC3)CC2)oc2c(F)cccc12	–	–	–	–	–	·
CCC(Oc1ccc(F)cc1)C(=O)Nc1nc(-c2ccc(F)cc2)ns1 (stereo unspecified)	–	–	·	–	–	·
O=C(c1ccccc1)N1CCN(c2ccc(NCc3ccc4c(c3)OCO4)cc2)CC1	50.1µM	35.5µM	–	–	44.7µM	?
Clc1ccc(-c2csc(N3CCSCC3)n2)cc1	–	–	24µM	–	–	–
Cc1ccc(S(=O)(=O)C[C@@H]2OC[C@H](C)N2S(=O)(=O)c2ccc(C)cc2)cc1	·	·	–	·	·	·
Cc1ccccc1NC(=S)NC(=O)/C=C/c1ccco1	?	56µM	21µM	?	?	?
Oc1ccc(/C=N/N2CCN(C3c4ccccc4-c4ccccc43)CC2)cc1O	39.8µM	39.8µM	–	–	50.1µM	–
Fc1ccc(CNc2ncccn2)cc1	–	–	–	–	–	·
COC(=O)C[C@@H]1C[C@H]2c3cc(NS(C)(=O)=O)ccc3O[C@H]2[C@H](CO)O1	·	·	–	·	·	·
Cc1cccc(N2CCN(C(=O)c3ccc(NC4=NC5CS(=O)(=O)CC5S4)cc3)CC2C)c1 (stereo unspecified)	?	?	24µM	–	–	·
COc1ccc(Cl)cc1-c1csc(N)n1	–	–	–	–	–	–
SMILES	JMJD2A Tudor inh	BAZ2B block	PLK1 PBD block	VDR inh	HP1b binding inh	L3MBTL1 inh
C=C(C)C(=O)/C=C/c1ccc(Br)cc1	·	·	·	18µM	·	·
O=C(O)c1cc(-c2ccccc2)n(-c2ccccc2C(=O)O)n1	28.2µM	–	–	–	–	–
C#CCOCCOCCOCCNc1nc(N2CCN(C(=O)[C@H](CCC(=O)O)n3cc([C@@H](N)[C@H](C)CC)nn3)CC2)nc(N2CCN(C(=O)[C@H](CCC(=O)O)n3cc([C@@H](N)CC(N)=O)nn3)CC2)n1	56µM	·	–	–	–	–
CC(C)N1C(=O)/C(=C/c2nc3ccccc3c(=O)n2-c2ccccc2)c2ccccc21	20µM	35µM	–	71µM	25µM	?
CCc1c(C)sc(NC(=O)CC#N)c1C#N	?	–	?	–	–	·
COc1cc(/C=C2/SC(=S)N(c3c(C)n(C)n(-c4ccccc4)c3=O)C2=O)ccc1O	?	45µM	–	–	?	–
CCOC(=O)c1c(/N=C/c2ccc(OC)cc2O)sc2c1CCN(C)C2	44.7µM	39.8µM	?	–	?	25.1µM
CC(=O)Nc1ccc(C(=O)CSc2nnc(-c3ccccc3)n2-c2ccccc2)cc1	–	–	·	–	–	·
CC(C(=O)O/N=C(\N)c1ccccn1)c1ccc([N+](=O)[O-])cc1 (stereo unspecified)	–	56µM	–	–	–	·
CC(C)(C)NC(=O)C[C@H]1C[C@H](C(=O)N2CCCCC2)[C@@]2(C)c3[nH]c4cc(-c5ccco5)ccc4c3CCN2C1=O	50µM	·	24µM	?	–	–
COc1ccc(NC(=O)N2CCN(S(=O)(=O)c3ccc4c(ccn4C)c3)CC2)cc1OC	?	–	·	–	–	·
O=C(COC(=O)c1ccccc1O)Nc1ccc(N2CCOCC2)cc1	–	–	–	–	–	–
CCN1CCC(N(Cc2cccc(OC)c2)C(=O)Nc2ccc(C)cc2Cl)CC1	–	–	·	–	–	·
Cc1ccc(Sc2ncccc2[N+](=O)[O-])cc1	45µM	?	–	–	?	·
CC1CCc2c(sc(NC(=O)c3cc(-c4cccc(Cl)c4)on3)c2C(N)=O)C1 (stereo unspecified)	–	–	·	–	–	·
O=[N+]([O-])/C=C\c1ccc(N2CCOCC2)cc1	–	·	30µM	25µM	–	·
O=C(NCCN1C(=O)S/C(=C\c2ccccc2)C1=O)C1CCN(S(=O)(=O)c2cccs2)CC1	–	–	–	–	?	–
Cc1ccccc1Nc1c(-c2cccnc2)nc2ccc(Cl)cn12	–	–	·	–	–	·
S=C(NCCc1ccccn1)Nc1cccc(Cl)c1	–	–	–	–	–	–
COc1ccc(N2CCC(CNC(=S)Nc3ccc(C)cc3C)C2)cc1 (stereo unspecified)	28.2µM	15.8µM	?	–	?	·
O=C(NC(=S)Nc1ccccc1N1CCCCC1)c1ccccc1	?	?	–	–	–	–
Cc1ccc(Cl)cc1N1CCN(C(=O)CSc2cc(=O)n(C)c3ccccc23)CC1	?	·	·	–	–	·
Cc1ccc(C(=O)Nc2nnc(S(=O)(=O)N3CCCCCC3)s2)cc1	25µM!	10µM!	–	–	?	–
Cc1ccc(C)n1Cc1ccc(C(=O)O)cc1	0.79µM	16µM	3µM	–	?	?
CCC(C)n1c(-c2cccc(S(=O)(=O)N3CCOCC3)c2)n[nH]c1=S (stereo unspecified)	5.62µM	–	–	–	–	–
Cn1nc(C(=O)NCc2ccc(F)cc2)c2c1-c1ccccc1SC2	28.2µM	10µM	·	–	?	·
O=C(O)c1ccccc1/C=N/N1CCN(C2c3ccccc3-c3ccccc32)CC1	–	–	–	?	–	–
